According to PubChem BioAssay (NCI):
The panel holds about 79,000 compounds, 15% with a hit somewhere; the sample as a whole holds those more often. Activity calls are given as the source filed them. Cut-off read from the data, not from the text of the source: active = growth inhibition above about 70%; inactive = the rest.

Assay: NCI Yeast Anticancer Drug Screen. Data for the mec2-1 strain (AID 157)
Details: S. cerevisiae mec2-1 strain, at 50.0 µM, hits give high values
Method in brief: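 Cells of the genetically defined mec2-1 yeast strain are incubated with test compound. Inhibition of growth is calculated against vehicle-treated controls.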

| SMILES | growth inhibition |
| --- | --- |
| N#Cc1c(C#N)c(-c2cccc([N+](=O)[O-])c2)n(-c2ccccc2)c1N | 15.5% (inactive) |
| Nc1ncnc(N)c1NC(=O)CCCCc1ccccc1 | -12.2% (inactive) |
| CC1=C2CC[C@@]3(C)C(=CCC3O)C2(C)CCC1=O (stereo not given in full) | 11.9% (inactive) |
| O=C1c2ccccc2-c2nc3cc4ccccc4cc3nc21 | 15.6% (inactive) |
| CCC(CC)C(=O)OCCOc1ccccc1 | -0.25% (inactive) |
| CN1CCN(C(=O)Nc2ccc(N=Nc3ccccc3)cc2)CC1 | -17.2% (inactive) |
| Cc1cc2c(cc1C)NS(=O)(=O)N2 | 10.4% (inactive) |
| CC(C)/C=C\C(=O)CC(C)C | 28.8% (inactive) |
| CC(C)=NOC(=O)Nc1cccc2c1OCO2 | -19.4% (inactive) |
| CC(C)NC(=O)Nc1cccc(Cl)c1 | 7.2% (inactive) |
| CN=C(c1ccccc1)N(O)c1ccccc1 | -1.15% (inactive) |
| C=CC(=O)NC1CCCCC1 | -10.9% (inactive) |
| O=c1c2c(-c3ccccc3)c3ccccc3nc2cnn1-c1ccccc1 | -11% (inactive) |
| CC(C)CN(CC(C)C)C(=O)C1CCCC[C@@H]1C(=O)O (stereo not given in full) | 15.2% (inactive) |
| C=CCOC(=O)Nc1ccc(C)c(NC(=O)OCC=C)c1 | -45% (inactive) |
| CCOP(=O)(OCC)C(Cc1ccc(OC)c(OC)c1)N=C(c1ccccc1)c1ccccc1 (stereo not given) | -5.7% (inactive) |
| c1ccc(-c2ccccc2N=C2N=NN=N2)cc1 | -6.9% (inactive) |
| S=C1c2cc(Cl)ccc2NC(=NC2CCCC2)C2CSCN12 (stereo not given) | 14.7% (inactive) |
| CCOC(=O)/C(C#N)=C/Nc1c(C)n(C)n(-c2ccccc2)c1=O | 10.3% (inactive) |
| CC(=O)N/N=C/c1ccc([N+](=O)[O-])s1 | 15.1% (inactive) |

| SMILES | growth inhibition |
| --- | --- |
| O=C(O)C(=O)Cc1ccc(Br)cc1[N+](=O)[O-] | -6.6% (inactive) |
| CC(C)C(=O)Nc1nc2c(ncn2C2OC(CO)C(O)C2O)c(=O)[nH]1 (stereo not given) | -23.6% (inactive) |
| CC(SC(=S)N1CCOCC1)C(=O)O (stereo not given) | -6.8% (inactive) |
| O=C(Nc1ccc([N+](=O)[O-])cc1)c1cc(N2CCOCC2)ccn1 | 16.6% (inactive) |
| N#C/C(=C\c1ccccc1)c1cccc(Cl)c1 | -5.8% (inactive) |
| Cc1ccc(S(=O)(=O)OC2CCCCCCCCCCC2=O)cc1 (stereo not given) | 6.1% (inactive) |
| CCOC(=O)CN=NNc1ccccc1C(C)=O | 7.45% (inactive) |
| COc1ccc(NC(=S)NN=C(C)c2cccc(C(C)=NNC(=S)Nc3ccc(OC)cc3)n2)cc1 | -23.1% (inactive) |
| O=P(c1ccccc1)(c1ccccc1)C(O)c1cccs1 (stereo not given) | 2% (inactive) |
| CCOc1ncc(C(O)c2ccco2)c(OCC)n1 (stereo not given) | 5.85% (inactive) |
| N#C/C(=N/Nc1nc[nH]c1C(N)=O)C(=O)Nc1ccccc1 | 20.9% (inactive) |
| CSC(SC)=C(C(=O)c1ccc(Cl)cc1)n1c(=O)sc2cc(Br)ccc21 | 2.45% (inactive) |
| O=C(Nc1nc2ncn(CCI)c2c(=O)[nH]1)c1ccccc1 | 6.55% (inactive) |
| O=C(C[n+]1cccc(Cl)c1)c1cccc([N+](=O)[O-])c1 | -7.2% (inactive) |
| NC(=O)COc1c(Br)cc(Br)cc1Br | 6.65% (inactive) |
| Cc1cc(C)cc(C(=O)OC2CCCC2)c1 | 0.35% (inactive) |
| O=C1Nc2ncnc(Cl)c2Cc2ccccc21 | -6.9% (inactive) |
| C/C(CC(=O)N1CCCCC1)=N\NC(N)=S | -9.45% (inactive) |
| COc1ccc(/C=C2/CCOC2=O)cc1 | 18.7% (inactive) |
| Cn1c(C2CCc3cc(O)ccc3C2)cccc1=O (stereo not given) | 13.1% (inactive) |
